High-throughput results from PubChem.
A selection: hits, their analogues and other compounds. The true share with any hit is near 4.4%.
p53ts 39C kill: kills p53ts cells at the nonpermissive temperature | H1299-p53A138V viability at 39C, ATP luminescence, 24 h | Potency, µM (doses to about 46.1 µM), for inactives: top-dose activity change, negative = cell killing, actives largely listed as cytotoxic | hit rate 1.5% among 130,000; note: nearly all actives have a fitted effect of over 55% in size
ALOX12 inhib: inhibitors of human 12-lipoxygenase (ALOX12); purified 12-hLO, xylenol orange hydroperoxide absorbance; P18054; Potency, µM (series often up to 57.1 µM), for the others: at the highest dose activity change, negative = inhibition, actives largely listed as inhibitors; hit rate 0.12% among 150,000; note: nearly all actives have a fitted effect of over 55% in size
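Purified human 12hLO (150 nM final) was preincubated with compounds for 15 min at room temperature in 25 mM Hepes pH 7.0, 0.01% Triton X-100, then reacted with 40 uM arachidonic acid for 30 min. Hydroperoxide was detected with ferrous iron/xylenol orange.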
p53ts 32C kill: p53ts cell cytotoxicity, permissive temperature; H1299-p53A138V at 32C, ATP luminescence viability, 24 h; Potency, µM (top dose mostly 46.1 µM), inactives show top-dose activity change, negative = cytotoxicity, actives largely listed as cytotoxic; hit rate 0.93% among 130,000;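 note: 0% = DMSO and -100% = full killing by reference compound; nearly all actives have a fitted effect of over 55% in size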
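Cells: H1299 p53ts (A138V), 600/well, pre-incubated 16–30 h at 37C. Cpd up to 46 uM, 24 h, 32C. Readout: ATPlite luminescence, 20 min RT. Normalization: DMSO vs tamoxifen 100 uM. AC50 by Hill equation.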
HPGD inh: blocks human HPGD enzyme activity; Potency, µM, without a hit: top-dose activity change, negative = inhibition, actives largely listed as inhibitors; purified HPGD, NADH fluorescence kinetic, PGE2 substrate; hit rate 4.3% among 150,000; active = well fitted inhibition curve with a large enough effect, not every such curve was filed as active; inconclusive = small, poorly fitted or top-dose-only effect, or another doubt; inactive = no such curve, though single readings can be large or run the other way
Target sequence (P15428 whole entry, looked up): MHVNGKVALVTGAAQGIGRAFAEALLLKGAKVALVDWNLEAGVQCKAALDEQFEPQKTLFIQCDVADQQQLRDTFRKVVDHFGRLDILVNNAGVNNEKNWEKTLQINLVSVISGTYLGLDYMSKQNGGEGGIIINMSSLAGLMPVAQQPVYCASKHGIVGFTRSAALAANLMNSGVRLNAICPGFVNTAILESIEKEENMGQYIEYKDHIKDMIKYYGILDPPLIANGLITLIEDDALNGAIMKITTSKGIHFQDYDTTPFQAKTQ
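NADH formation kinetics: reaction with 30 uM PGE2 and 1 mM NAD+ (final), 20 nM enzyme, Tris-HCl pH 8 with Tween 20, after 15 min compound preincubation at room temperature. Fluorescence change, last versus first of five reads.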
The depositor's hits bear a star; ? = inconclusive; . = no result given; [ ] = remark or other dose. Unless noted, calls come from the whole dose curve; as a rule, active = well fitted curve in the direction sought with a large enough effect; inconclusive = small, poorly fitted or top-dose-only effect, or another doubt; inactive = no such curve, though single readings can be large; an effect the other way counts as inactive or inconclusive. Unless noted, % is set by controls: 0 for no effect and ±100 for the full control effect; potency is the fitted concentration of half-maximal effect.

SMILES	p53ts 39C kill	ALOX12 inhib	p53ts 32C kill	HPGD inh
O=C(c1cc(-c2cccnc2)nc2ccc(Br)cc12)N1CCN(c2ncccn2)CC1	4.0%	-7.1%	3.5%	15.8µM*
O=C(CCCCn1c(=O)c2ccccc2n(CC(=O)Nc2cccc(F)c2)c1=O)NCc1ccccc1Cl	14.4%	.	7.2%	.
O/N=C/c1ccccc1Oc1ccccc1	.	-1.5%	.	15.8µM*
CSc1ccccc1NC(=O)CCS(=O)(=O)c1nc(-c2ccc3c(c2)OCO3)cc(C(F)(F)F)n1	3.98µM*	.	?	.
COc1cc([N+](=O)[O-])ccc1-c1ccc(C(=O)Nc2ccc(NC(C)=O)cc2)o1	.	-9.3%	.	28.2µM*
N#CC(=C(\N)Sc1ccccc1N)/C(C#N)=C(/N)Sc1ccccc1N	.	.	.	8.91µM*
CC(C)(C)C(=O)Nc1nnc(CSCc2ccccc2F)s1	.	-6.2%	.	-18.5%
O=C(c1ccc(C(=O)N2CCCCCC2)cc1)N1CCCCCC1	-8.3%	3.0%	-24.9%	7.94µM*
Nc1ncnc2c1ncn2[C@@H]1O[C@@H](CO)[C@H](O)[C@@H]1O	17.0%	2.1%	15.8%	.
COc1ccc(-n2c(=O)c3sc4ccccc4c3n(CC(=O)Nc3ccccc3F)c2=O)cc1	4.5%	.	-0.4%	.
O=C1c2ccccc2-c2onc3c(N4CCN(C5CCCCC5)CC4)cc(NCCO)c1c23	-5.0%	.	-6.8%	.
COc1ccc(CCNc2ncnc3c2nnn3C)cc1OC	-8.9%	.	21.2%	.
CS(=O)(=O)c1ccc2nc(NC(=O)c3ccco3)sc2c1	12.6µM*	-3.8%	12.6µM*	-21.9%
CCc1ccc2nc(N3CCC(C(=O)NCCC(C)C)CC3)sc2c1	15.8µM*	.	?	.
CN(C(=O)c1cc2sccc2n1C)C1CCCCC1	-26.4%	0.4%	?	17.8µM*
Cc1ccc(C(=O)O)cc1NC(=O)c1nsc2ccccc12	2.1%	.	0.5%	.
CC1=NN(Cc2ccccc2)C(=O)C1C(c1ccc(Cl)cc1)C(C#N)C#N (stereo not drawn)	.	-4.3%	.	28.2µM*
COc1ccc(CCNC(=O)c2cc(-c3ccc(C)cc3)nc3n[nH]c(-c4ccccc4)c23)cc1OC	-20.7%	.	-10.7%	.
CC1(C)Cn2c(nnc2-c2cccc(O)c2)S1	0.5%	-5.9%	1.9%	15.8µM*
O=C(NC1CC1)c1cccc(Nc2ccc(-c3ccc4c(c3)OCCO4)nn2)c1	10µM*	-6.3%	20µM*	28.2µM*
CCOc1ccc(NCC(=O)Nc2ccc(Cl)cc2C)cc1	5.0%	-6.9%	-2.9%	-4.9%
CCc1nn(CC(=O)N(CC)Cc2ccccc2)c(=O)c2cc3occc3n12	19.6%	.	3.7%	.
Cc1ccc(NC(=O)Cn2nc(C(F)(F)F)c3c2CCC3)cc1C	-9.5%	.	0.7%	.
O=S(=O)(Cc1ccccc1)N1CCCCCC1	5.8%	0.8%	11.1%	-0.3%
CCOc1ccc(/C=C/c2nc(C#N)c(N3CCN(CC)CC3)o2)cc1	-29.0%	.	15.8%	.
SMILES	p53ts 39C kill	ALOX12 inhib	p53ts 32C kill	HPGD inh
NC(=O)c1c(N)sc2c1CCCC2	-1.5%	-24.5%	1.0%	31.6µM*
CC1CCCCN1C(=O)CSc1nnc(-c2cccnc2)n1C1CCCCC1 (stereo not drawn)	2.1%	-2.4%	4.1%	25.1µM*
CCCc1cc(N2CCCC(C(=O)Nc3ccc(OC)cc3OC)C2)n2ncnc2n1 (stereo not drawn)	2.5%	2.2%	1.8%	28.2µM*
Cc1snc(SCC(=O)c2ccc(Cl)cc2)c1C#N	.	-22.4%	.	?
CCOC(=O)c1ccccc1NC(=O)CSc1nc2cn(CC)nc2c(=O)n1Cc1ccc(Cl)cc1	-21.1%	.	6.3%	.
O=C(COC(=O)CCCOc1ccc(Cl)cc1Cl)NCc1ccccc1	.	-5.7%	.	?
CC(=O)N1CCc2c(sc3c2c(=O)n(-c2ccc(C)cc2)c(=O)n3Cc2ccccc2C)C1	-11.9%	.	5.6%	.
CCCc1ccc(-c2ccc(F)c(N)c2)nc1	7.94µM*	0.8%	3.98µM*	-11.1%
CCC(=O)Nc1ccc(CC)cc1-c1nc2ccccc2n(CC(=O)Nc2cccc(Cl)c2)c1=O	-1.4%	.	7.2%	.
O=C1Nc2ccc(I)cc2/C1=C/c1cc(Br)c(O)c(Br)c1	79.6%	-25.1%	103.5%	3.55µM*
COc1cc2ccc(=O)oc2cc1O	1.1%	-3.8%	3.7%	?
O=C(/C=C/c1ccccc1Cl)NCCc1ccc(F)cc1	.	-9.4%	.	-21.1%
CCCCNC(=O)c1cnn2c(C)c(Cc3c(C)cc(C)cc3C)c(C)nc12	15.8µM*	.	?	.
CC(=O)OC[C@@H]1O[C@@H](O/N=C2/C[C@@H](O)[C@@H](O)[C@@H]3[C@@H]4C(=O)N(C5CCCCC5)C(=O)[C@H]4CC[C@H]23)[C@H](OC(C)=O)[C@H](OC(C)=O)[C@@H]1OC(C)=O	11.4%[9.22 µM]	.	1.9%[9.22 µM]	.
CCOc1cccc2cc(C(=O)N3CCc4ccccc4C3)c(=O)oc12	0.6%	-9.2%	5.6%	4.47µM*
CC1=C(c2ccc(C)c(C)c2)S(=O)(=O)N=C1N1CCC(C(=O)NCCc2ccc(Cl)cc2)CC1	12.6µM*	.	?	.
O=C(O)c1ccc(N[C@H](c2ccccc2)c2ccc3cccnc3c2O)cc1	?	-27.6%[11.4 µM]	-8.6%[9.22 µM]	?
O=C1CN(C(=O)COC(=O)COc2ccc3c(c2)CCC3)c2ccccc2N1	-6.9%	-5.6%	-1.7%	14.1µM*
Cc1ccc(Cl)cc1NS(=O)(=O)c1ccc(N2CCCCS2(=O)=O)cc1	-20.1%	.	-4.0%	.
COc1ccc(NC(=O)C2C3C=CC(C3)C2C(=O)NCc2ccco2)cc1 (stereo not drawn)	6.7%	-0.5%	-1.2%	25.1µM*
O=C(NC(=S)Nn1cnnc1)c1cccc(Br)c1	.	-8.0%	.	22.4µM*
CC(C)=C1C(=O)NN(c2cccc(Cl)c2)C1=O	.	-12.8%	.	7.94µM*
COc1ccc(C)c2sc(N(Cc3cccnc3)C(=O)C3CCCCC3)nc12	5.3%	.	2.9%	.
Cc1sc(NC(=O)c2cccs2)c(C(N)=O)c1C	?	-17.9%	?	25.1µM*
O=c1c(-c2cccs2)nc2cncnc2n1-c1ccccc1	-1.0%	.	5.6%	.
SMILES	p53ts 39C kill	ALOX12 inhib	p53ts 32C kill	HPGD inh
COC(=O)c1ccc(NC(=O)Cn2c(=O)oc3ccccc32)cc1	-3.0%	.	-2.9%	.
COC(=O)Sc1nnc(-c2ccc(Br)cc2)o1	-7.9%	-2.8%	0.3%	22.4µM*
CN(C)CN1CSC(=S)N(CN(C)C)C1	-5.1%[9.22 µM]	-4.6%[11.4 µM]	-6.6%[9.22 µM]	3.16µM*
Cc1cc(=O)[nH]c(SCc2cccc(Br)c2)n1	-9.9%	-9.3%	3.0%	14.1µM*
C/C(=N\NC(=O)c1csc(C)c1C)c1ccc(C)s1	.	-1.0%	.	14.1µM*
Cc1ccsc1/C=C1\SC(N)=NC1=O	.	-7.4%	.	-25.9%
N#Cc1c(/N=C/C=C/c2ccccc2)sc2c1CCCC2	.	-10.5%	.	22.4µM*
COc1ccc(NC(=O)c2ccc3[nH]c(C)cc(=O)c3c2)cc1	4.4%	.	1.6%	.
Cc1cccc(-c2noc(CCC(=O)NCC3CCCO3)n2)c1 (stereo not drawn)	.	0.5%	.	25.1µM*
CCN=c1scc(C)n1/N=C/c1ccc(O)c(O)c1O	.	-29.2%	.	7.08µM*
CC(C)C(=O)NC(c1ccco1)c1ccc2cccnc2c1O (stereo not drawn)	3.98µM*	10µM*	-18.7%	-5.7%
FC(F)(F)c1cc(-c2ccco2)nc(NCc2cccs2)n1	20µM*	-13.8%	?	-16.1%
